Test [1] can be described thus: qHTS assay to identify small molecule agonists of the sonic hedgehog signaling (Shh) pathway (AID 1259368).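 Note: NIH/3T3-derived 3T3Gli1-Luc cells carrying a stable Gli1-driven firefly luciferase reporter; series mostly up to about 92 µM; nearly all actives have a fitted effect of over 15% in size.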 The gist of the method:
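Stable NIH/3T3 Gli1-Luc reporter clone; 24 hr cpd exposure after a 4 hr settling period; luminescence endpoint.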
(In general: In qHTS, concentration-response curves come from the screen itself.)

Test [2] is described as follows: qHTS assay to identify small molecule antagonists of the sonic hedgehog signaling (Shh) pathway (AID 1259369). Note: nearly all actives have a fitted effect of over 45% in size. A digest of the protocol:
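Gli1 transcriptional reporter (firefly Luc) in NIH/3T3 background, conditioned-medium activated. 24hr exposure, luminescence endpoint.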

The target in test [3] is Estrogen receptor beta (Homo sapiens) (UniProt Q92731). Put plainly: qHTS assay to identify small molecule agonists of the estrogen receptor beta (ER-beta) signaling pathway (AID 1259377; active = well fitted activation curve with a large enough effect in the signal ratio in the repeat runs, not every such curve was filed as active; the % refers to the signal ratio; note: potency is the fitted concentration of half-maximal effect). The gist of the method:
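A UAS-controlled beta-lactamase reporter in ER-beta-UAS-bla HEK293T cells reports receptor activation. Compounds act for 16 hr at 37C in 2% charcoal-stripped serum, and a FRET substrate is read by fluorescence after 2 hours.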

For test [4] the target is unchanged. Put plainly: qHTS assay to identify small molecule antagonists of the estrogen receptor beta (ER-beta) signaling pathway (AID 1259378; active = well fitted inhibition curve with a large enough effect in the signal ratio in the repeat runs, not every such curve was filed as active; the % refers to the signal ratio). The gist of the method:
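Antagonist mode: compounds added to beta-lactamase reporter HEK293T ER-beta-UAS cells stimulated with E2 (1nM final), 16 hr at 37C. LiveBLAzer B/G FRET substrate, 2 hours room temperature, fluorescence read-out.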

Test [5] can be described thus: qHTS assay to identify small molecule agonists of the androgen receptor (AR) signaling pathway in the presence of an antagonist - cell viability counter screen (AID 1259379; active = well fitted curve in the direction sought with a large enough effect in the repeat runs; an effect the other way counts as inactive or inconclusive; note: nearly all actives have a fitted effect of over 25% in size; note: potency is the fitted concentration of half-maximal effect;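 for activity change, negative = cytotoxicity: MDA-kb2 human breast cancer cells carrying an MMTV luciferase reporter; series mostly up to about 92 µM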). A digest of the protocol: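 Counter screen for cell viability run in parallel with the AR agonist-mode luciferase assay. MDA-kb2 cells were co-treated with nilutamide (3.0uM final) and compounds, then incubated 16 hr at 37C, and CellTiter-Fluor fluorescence was measured.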

Test [6] can be described thus: qHTS assay to identify small molecule agonists of the estrogen receptor beta (ER-beta) signaling pathway - cell viability counter screen (AID 1259380; active = well fitted curve in the direction sought with a large enough effect in the repeat runs; an effect the other way counts as inactive or inconclusive; note: nearly all actives have a fitted effect of over 30% in size). The gist of the method: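 In this qHTS counter screen, HEK293T cells carrying an ER-beta/UAS beta-lactamase reporter, grown in 2% charcoal-stripped FBS, received compound for 16 hr; ATP-based CellTiter-Glo luminescence was then read after 30 min at room temperature.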

Test [7] deals with Androgen receptor (Homo sapiens) (UniProt P10275). Put plainly: qHTS assay to identify small molecule agonists of the androgen receptor (AR) signaling pathway in the presence of an antagonist (AID 1259381). Note: nearly all actives have a fitted effect of over 15% in size. The gist of the method:
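AR antagonist background: nilutamide 3.0uM final. Cell line: MDA-kb2, MMTV-driven luciferase, responsive to both AR and GR. Exposure 16hr, 37C, no CO2; ONE-Glo luminescence.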

A short description of test [8]: qHTS assay to identify small molecule antagonists of the estrogen receptor beta (ER-beta) signaling pathway - cell viability counter screen (AID 1259382; active = well fitted curve in the direction sought with a large enough effect in the repeat runs; an effect the other way counts as inactive or inconclusive;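 note: HEK293T cells carrying ER-beta-UAS-bla reporter stimulated with estradiol; series mostly up to about 92 µM; nearly all actives have a fitted effect of over 55% in size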). The gist of the method:
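HEK293T ER-beta-UAS-bla, 2% charcoal-stripped FBS; compounds + 1nM E2 16 hr 37C; CellTiter-Glo luminescence, 30 min RT.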

Test [9] has as its target Estrogen receptor (Homo sapiens) (UniProt P03372). Put plainly: qHTS assay to identify small molecule agonists of the estrogen receptor alpha (ER-alpha) signaling pathway in the presence of an antagonist (AID 1259383). Note: top concentration of the series differs between compounds; nearly all actives have a fitted effect of over 15% in size. The gist of the method: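 ER-alpha agonism measured under antagonist challenge: 10.0nM ICI-182,780 (final) plus compound, 15 concentrations, 22hr, VM7Luc4E2 ERE-luciferase cells. Read by luminescence.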

A short description of test [10]: qHTS assay to identify small molecule agonists or antagonists of the thyroid stimulating hormone receptor (TSHR) signaling pathway - wild type cell line counter screen (AID 1259384). The gist of the method: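 Counter screen in untransfected Hek293: compounds (15-point titration, triplicate) plus phosphodiesterase inhibitor Ro20-1724 added after 18 h plating; 30 min RT. Intracellular cAMP via competitive d2/cryptate immunoassay, 1 h incubation.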

Consider 26 compounds from PubChem BioAssay (Tox21).

Unmarked numbers belong to inactive results. Results filed as inconclusive are left out. Calls of active or inactive are those of the source. Unless noted, calls come from the whole dose curve.
% is set by controls: 0 for no effect and ±100 for the full control effect.

Chain of Estrogen receptor (Homo sapiens) (P03372 whole entry, looked up): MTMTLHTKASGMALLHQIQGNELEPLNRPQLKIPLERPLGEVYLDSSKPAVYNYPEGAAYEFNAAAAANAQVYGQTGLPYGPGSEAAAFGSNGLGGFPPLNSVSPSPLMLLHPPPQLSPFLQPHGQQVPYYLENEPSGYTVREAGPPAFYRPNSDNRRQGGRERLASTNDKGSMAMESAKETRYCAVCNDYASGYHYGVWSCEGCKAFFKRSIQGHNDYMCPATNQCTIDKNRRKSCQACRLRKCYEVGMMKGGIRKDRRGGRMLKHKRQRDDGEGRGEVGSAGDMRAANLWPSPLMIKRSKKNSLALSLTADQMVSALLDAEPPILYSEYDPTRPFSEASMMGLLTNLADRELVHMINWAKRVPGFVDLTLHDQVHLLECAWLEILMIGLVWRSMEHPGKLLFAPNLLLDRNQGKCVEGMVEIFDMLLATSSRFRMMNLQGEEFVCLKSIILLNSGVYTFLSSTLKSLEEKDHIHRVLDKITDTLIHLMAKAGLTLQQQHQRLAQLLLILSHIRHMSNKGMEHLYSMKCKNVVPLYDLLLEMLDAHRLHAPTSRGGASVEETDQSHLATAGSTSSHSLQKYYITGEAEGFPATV
Chain of Androgen receptor (Homo sapiens) (P10275 whole entry, looked up): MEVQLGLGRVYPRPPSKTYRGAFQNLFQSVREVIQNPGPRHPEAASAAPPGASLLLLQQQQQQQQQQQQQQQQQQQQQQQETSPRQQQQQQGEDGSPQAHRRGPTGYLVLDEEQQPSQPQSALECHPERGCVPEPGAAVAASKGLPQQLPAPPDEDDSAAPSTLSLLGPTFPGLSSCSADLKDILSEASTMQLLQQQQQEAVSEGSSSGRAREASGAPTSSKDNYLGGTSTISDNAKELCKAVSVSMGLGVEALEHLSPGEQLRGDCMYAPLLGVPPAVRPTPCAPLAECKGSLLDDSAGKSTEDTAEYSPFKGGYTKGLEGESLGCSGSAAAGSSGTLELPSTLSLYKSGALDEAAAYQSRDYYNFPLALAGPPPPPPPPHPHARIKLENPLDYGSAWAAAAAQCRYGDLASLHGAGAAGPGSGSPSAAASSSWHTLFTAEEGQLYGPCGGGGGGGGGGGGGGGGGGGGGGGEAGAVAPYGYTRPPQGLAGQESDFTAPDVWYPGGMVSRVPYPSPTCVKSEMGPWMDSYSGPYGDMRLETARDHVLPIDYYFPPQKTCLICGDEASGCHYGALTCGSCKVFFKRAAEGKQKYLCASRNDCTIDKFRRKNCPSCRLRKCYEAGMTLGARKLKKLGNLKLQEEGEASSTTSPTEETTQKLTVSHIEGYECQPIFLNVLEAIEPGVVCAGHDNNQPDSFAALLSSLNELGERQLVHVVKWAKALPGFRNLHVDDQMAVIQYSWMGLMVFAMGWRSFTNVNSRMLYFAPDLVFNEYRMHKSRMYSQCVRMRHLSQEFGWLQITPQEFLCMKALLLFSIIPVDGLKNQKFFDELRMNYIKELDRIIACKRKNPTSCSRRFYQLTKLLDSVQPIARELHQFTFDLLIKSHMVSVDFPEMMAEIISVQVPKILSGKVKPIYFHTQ
Chain of Estrogen receptor beta (Homo sapiens) (Q92731 whole entry, looked up): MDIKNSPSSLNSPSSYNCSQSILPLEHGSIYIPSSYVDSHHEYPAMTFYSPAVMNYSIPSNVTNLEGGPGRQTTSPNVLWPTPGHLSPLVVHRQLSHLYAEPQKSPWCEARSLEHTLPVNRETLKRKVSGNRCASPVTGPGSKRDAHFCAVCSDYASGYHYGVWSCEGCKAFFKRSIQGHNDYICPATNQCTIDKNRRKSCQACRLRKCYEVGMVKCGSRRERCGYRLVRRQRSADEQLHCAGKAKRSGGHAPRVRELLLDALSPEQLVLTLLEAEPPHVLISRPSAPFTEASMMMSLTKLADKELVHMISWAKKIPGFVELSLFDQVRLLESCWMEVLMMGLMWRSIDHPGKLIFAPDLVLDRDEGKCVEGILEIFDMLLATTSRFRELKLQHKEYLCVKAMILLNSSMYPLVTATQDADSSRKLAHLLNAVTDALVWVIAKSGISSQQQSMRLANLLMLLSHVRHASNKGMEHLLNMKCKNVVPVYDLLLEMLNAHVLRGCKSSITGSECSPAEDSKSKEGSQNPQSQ

Turning to `NC(=O)c1ccccc1`, the Potency result in test [1], in test [2], in test [3], in [4], in [5] and in test [6] was “inactive” in each case. In addition, the Potency result in test [7], in test [8] and in test [9] was “inactive” throughout. Further, in [10], the call was inactive.
For `O=[N+]([O-])c1ccccc1CCO`, the Potency entry in [1], in [2], in test [3], in test [4], in test [5] and in test [6] was “inactive” each time. Besides, the Potency result in test [8] was “inactive”.
With `CCCCCCCCNC`, the Potency entry in test [1], in test [2], in [3], in test [4], in test [5] and in test [6] was “inactive” throughout. In addition, the Potency entry in test [8] was “inactive”.
On to `CCOC(OCC)OCC`, for which the Potency result in [1], in test [2], in test [3], in test [4], in test [5] and in test [6] was “inactive” each time. In addition, the Potency result in test [8] and in [9] was “inactive” each time. In addition, the outcome in test [10] was inactive.
Regarding `O=C(O)c1ccc2cc(O)ccc2c1`, the Potency entry in [1], in test [2], in [3], in [4], in test [5] and in test [6] was “inactive” in each case. Moreover, the Potency entry in test [8] and in test [9] was “inactive” in each case.
Consider `CC(C(=O)O)c1ccc2c(c1)Cc1cccnc1O2` (stereo not given), for which the Potency entry in test [1], in test [2], in [3], in test [4], in test [5] and in [6] was “inactive” in each case. In addition, the Potency entry in [7] and in test [8] was “inactive” throughout.
With `CC(=O)Nc1cccc(N)c1`, the Potency entry in test [1], in [2], in test [3], in test [4], in [5] and in test [6] was “inactive” in each case. Also, the Potency entry in test [8] and in test [9] was “inactive” each time. Further, the compound was classed as inactive in test [10].
Take `Cc1ccc2c(Cl)cc(Cl)c(O)c2n1`: the Potency result in test [1], in [2], in [3], in test [4], in test [5] and in test [6] was “inactive” each time. For the same compound, the Potency entry in [7], in test [8] and in test [9] was “inactive” each time. Besides, the outcome in test [10] was inactive.
Regarding `Nc1ccc(F)cc1F`, the Potency result in test [1], in [2], in test [3], in test [4], in [5] and in [6] was “inactive” each time. In addition, the Potency entry in [7] and in test [9] was “inactive” each time.
Consider `CC(=O)CC/C=C(\C)CC/C=C(\C)CC/C=C(\C)CCC=C(C)C`, for which the Potency entry in test [1], in [2], in [3], in test [4], in [5] and in test [6] was “inactive” throughout. Further, in test [8], the Potency entry is “inactive”.
As for `CC(=O)c1cccnc1`, the Potency result in [1], in test [2], in test [3], in test [4], in test [5] and in test [6] was “inactive” throughout. In addition, the Potency result in test [8] and in [9] was “inactive” throughout.
In the case of `C=Cc1ccc(C=C)cc1`, the Potency result in [1], in test [2], in test [3], in test [4], in [5] and in [6] was “inactive” in each case. Further, the Potency entry in [8] and in test [9] was “inactive” each time. Further, in test [10], the call was inactive.
For `COC(=O)c1cc(Cl)ccc1[N+](=O)[O-]`, the Potency entry in test [1], in [2], in test [3], in test [4], in test [5] and in test [6] was “inactive” each time. Besides, the Potency entry in test [8] and in [9] was “inactive” each time. In addition, in test [10], the compound was classed as inactive.
In the case of `C[C@@H](O)[C@H]1C(=O)N2C(C(=O)O)=C(S[C@@H]3CN[C@H](CNS(N)(=O)=O)C3)[C@H](C)[C@H]12`, the Potency result in [1], in test [2], in [3], in test [4], in [5] and in test [6] was “inactive” throughout. Besides, the Potency entry in test [8] and in [9] was “inactive” each time.
Turning to `FC(F)(Cl)C(F)(Cl)Cl`, the Potency result in [1], in test [2], in test [3], in test [4], in test [5] and in test [6] was “inactive” each time. The Potency entry in [7] and in test [9] was “inactive” throughout.
For the compound `C=C[Si](OCC)(OCC)OCC`, the Potency result in test [1], in test [2], in [3], in [4], in test [5] and in test [6] was “inactive” throughout. In addition, the call in test [10] was inactive.
As to `O=C1c2ccccc2C(=O)c2c1ccc(O)c2O`, the Potency result in test [1], in test [2], in [6] and in test [8] was “inactive” throughout. The Potency in test [3] was 7.5 µM (active); in test [5], 23.7 µM (active). For the same compound, the outcome in [10] was inactive.
Regarding `CCCCCCCCCCCCSCCOCCO`, the Potency entry in [1], in test [2], in [3], in test [5], in test [6] and in test [8] was “inactive” in each case. The Potency entry in [9] is “inactive”. Besides, the result in test [10] was inactive.
`CO[C@@H]1COCC[C@@H]1N[C@@H]1CC[C@@](C(=O)N2CCc3ncc(C(F)(F)F)cc3C2)(C(C)C)C1`: the Potency entry in [1], in test [2], in test [3], in test [5] and in test [6] was “inactive” each time. In addition, the result in test [10] was inactive.
With `C=C(C)C(=O)OCCCCCCCCCCOC(=O)C(=C)C`, the Potency entry in test [1], in test [2], in test [3], in test [4], in test [5] and in test [6] was “inactive” each time. In test [8], the Potency result is “inactive”. Moreover, in test [10], the outcome was inactive.
Turning to `CCC(C)C1N=C(C)C(C)S1` (stereo not given), the Potency result in [1], in test [2], in test [3], in test [4], in test [5] and in test [6] was “inactive” throughout. In test [8], the Potency entry is “inactive”. The result in [10] was inactive.
For the compound `Clc1cccc(C(c2ccc3nc[nH]c3c2)n2ccnc2)c1` (stereo not given), the Potency result in test [1], in test [2], in [3], in test [4], in [5] and in [7] was “inactive” throughout. Further, the Potency result in test [8] and in test [9] was “inactive” each time.
As to `CC(=O)Nc1ccccc1O`, the Potency entry in [1], in test [2], in test [3], in test [4], in test [5] and in test [6] was “inactive” throughout. Further, the Potency result in test [8] is “inactive”. The compound was classed as inactive in [10].
For `O=C(OCCOCCOCCOC(=O)c1ccccc1)c1ccccc1`, the Potency entry in [1], in test [2], in [3], in test [4], in [5] and in [6] was “inactive” throughout. The Potency result in test [9] is “inactive”.
Take `COC=O`: the activity change in [1] was -3.86% [at 8.39 µM, stronger effect = higher value]. Moreover, the activity change, negative = inhibition in test [2] is 0% [at 8.39 µM]. Further, the activation was 8.91% [at 8.39 µM] in test [3] and 1.27% [at 8.39 µM] in test [9]. In addition, in test [4], the activity, negative = inhibition is 1.13% [at 8.39 µM]. The values for the activity change, negative = cytotoxicity in test [5] and in test [8] were 0.257% [at 8.39 µM] and 10.9% [at 8.39 µM], respectively.
On to `NCCOCCOCCN`, for which the Potency entry in [1], in test [2], in test [3], in test [4], in test [5] and in [7] was “inactive” in each case.
